The supplement of paper PMC11417369
The full ranking holds about 25,000 sequences; the median of “ln(normalized median fluorescence intensity)” is about 9.7, and the highest 2% start at about 11. The sample holds the highest values, similar sequences and a random draw of the others, so the mix is not that of the screen.

What follows are sequences tested on PfAP2-HC AP2 domain (GST-tagged) (assay: gcPBM binding intensity (ln(normalized median fluorescence intensity)); higher = stronger DNA binding).
How it was run: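 An Agilent 4 × 180k array of primer-extended double-stranded 36-bp intergenic genomic probes, with negative controls, was incubated for 1 h with GST-tagged P. falciparum DNA-binding domains expressed in E. coli. Alexa488 anti-GST antibody detected bound protein, scanned at 488 nm. Binding intensity is the highest Masliner-normalised natural-log median intensity across replicate spots of either probe orientation.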

Sequence	gcPBM binding intensity (ln)
AGCAACCCCCTAGCTACACACATATAGATATAAATA [CACACA_site6577]	10.6
AATATATATATATATACACACACACCGATATATATA [CACACA_site8158]	11.2
AATAAATATAAATACACACCCATATAAATATAAATA [CACACA_site7264]	10.1
TGTATATTTGTTGTTACACACATATATTTTTTTTTT [CACACA_site128]	9.86
ATAGACAGCGCACAAACACACAAACACGCACGCACA [CACACA_site6349]	10.2
ATAATATATACGTGTGTGCACATGACAAAAGCATAT	10.6
TTATCATTTTAATGGTGTACTCAATAAAAACTTTAA [XGTACX_site4595]	9.13
TATATATATATATATGCATGTACATATATTTGTTAT [TGCATGCA_site379]	10.4
ATAAAAATTGATTATACACACGCGCACCCACAACAA [CACACA_site3536]	10.3
AACACGCGCAGACACACACACACACCCACATATATA [CACACA_site2205]	10.6
TTTCATTTCACAGACACACACACACCCTATATTTCC [CACACA_site3906]	11.2
AAAAAAAACAGACACACACACATTCAATATAAAACA [CACACA_site41]	11.3
GGAATAACCAGACACACACACACATATATATATATA [CACACA_site3541]	10.9
TATCTCATAGTATACACACACACACGCGCACATATA [CACACA_site6917]	10.5
TAAGAAATAAATAGTACACACATAGACACAGACACA [CACACA_site4934]	10.6
ATATTATATAAATACACACACACATGCATGCACATA [CACACA_site4236]	11.2
ACAAAATAAAAACACACACACAAACACAAAAAAATA [CACACA_site3390]	11.4
TATAAATAAATTTATACACACACACCCATATATATA [CACACA_site8183]	10.3
ATACATATTCTTATTTGTACTTATTATAAAATGGTC [XGTACX_site6584]	9.56

Sequence	gcPBM binding intensity (ln)
ATACATATGTATATTTGTACATATTAGACAATCTTA [XGTACX_site6706]	9.37
ATATATGGGGCGCAGGAAAAGAGTTTTGGAAATAAA [CACACA_negctrl_site1265]	9.63
TATATATATATATATTGTACTATATAGTATCTTTTT [XGTACX_site1646]	9.78
TATATAACATAATATACACACATTATGTGCGTAATT [CACACA_site4073]	9.75
ACCTAAAATAACTACACACACATAAAAAAAAAAAAA [CACACA_site2529]	10.2
TTGTAAGAAAAACACACACACACATATATATATATA [CACACA_site795]	10.3
AATACATACAGACACACACACACATATATATATATA [CACACA_site3558]	11.5
AAAAAAAAAAGACACACACACACAAATACATACACA [CACACA_site6472]	10.8
TAAGTATACGCATACACACACACACCCAAAAAAAAA [CACACA_site425]	10.4
AAAAAAAAAAAAAACACACACACACCCAAATATATA [CACACA_site1169]	11.3
TATAAATTAATGACATGTACATAAAAGTATAGATGT [XGTACX_site6534]	9.95
TTAAAAAAAAAACACACACACATACACATATATATA [CACACA_site3299]	11.1
GGATATTCATTAACCACACACACAAAAAAAATAAAA [CACACA_site3800]	11.2
TACGCGAAATGAATATGTACATATATGAGGGCATAT [XGTACX_site4293]	9.75
ATAATATATATTAATACACACACACCGATATATATA [CACACA_site9261]	10.4
ATAGACAGCGCACAAACACACAAACACCCACCCACA [CACACA_site8043]	10.1
CACAAAAATAGACACACACACATATAAATAAATATA [CACACA_site6598]	10.4
AAAAAATTAACCGTAACACACACACCGATATATATA [CACACA_site9312]	10.5
TTGTTATAGAAGCATTCACACACACCCATACATACA [CACACA_site8414]	10.8

Sequence	gcPBM binding intensity (ln)
CCCCTCGAAATAATTTGTACGAATATATTGTCTGTA [XGTACX_site8308]	9.68
GAAAGAATAAAATTTACACACATATATAAATACATA [CACACA_site5273]	9.87
TATGGAATAAATTTATCCATACATCTTATAACATAT [XGTACX_negctrl_site500]	9.63
AGATATAAGAAAAGCACACACACACTAGAAAAAAAA [CACACA_site5559]	11
AATACAGACAGACACACACACAAAATAAAATACAAA [CACACA_site245]	10.5
ATATATATATAATGAAGTACGAAAAAATAAGAAATG [XGTACX_site4001]	9.9
TATACACGCGGACACACACACACACGCAAAAAAAAA [CACACA_site6377]	10.5
AAATTTGGCAAACACACACACACACCCACACCCACA [CACACA_site8095]	11.4
ATATATATTTATTTATGTACGAATAAATTTACGAAT [XGTACX_site5190]	9.51
TTTTCTAAAAAAAGTTGTACATCTTATTTATATTAT [XGTACX_site295]	9.63
ACTTACCCATTTATTACACACATAAAGGAAAATTTT [CACACA_site4873]	9.88
CAAGCACAGAAACACACACACACACCGACACAGACA [CACACA_site4359]	10.9
TAAACATTTTTGCACGCACACAAAAAAAAAATAAAA [CACACA_site167]	10.3
TACATACAGAAACACACACACACATATATATATATA [CACACA_site2919]	11.1
ATATAATGACAAGTATAAGTATCACAAAGAAATAAA [CACACA_negctrl_site1403]	9.79
ATTCATATGAAACACACACACACACCCATAAAAAAA [CACACA_site3246]	10.5
TAATAAACTTAAAAATGTACATATATTTATTATTAC [XGTACX_site4321]	9.61
AATATTGTTCACAAGGTGCTTTTTATTCATACTAAT	9.8
AATGTACACCCACCCACACACAAACAAATATATATA [CACACA_site5521]	10.3
